An excerpt weighted towards active compounds, which were near 7.6% of everything screened.
KB-V1 cytotox: KB-V1 MDR subline cytotoxicity. 400,000 tested, 3.4% active. Potency, µM (titrated, usually from 46.1 µM), actives largely listed as cytotoxic. AID 1347076. KB-V1 MDR cells viability, CellTiter-Glo, 72 h; note: potency is the fitted concentration of half-maximal effect; % is set by controls: 0 for no effect and ±100 for the full control effect; nearly all actives have a fitted effect of over 60% in size
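KB-V1, DMEM (no phenol red) + 10% FBS; cpd pin-transferred, titration series; 72 h, 37 degrees C; CellTiter-Glo, luminescence. Data normalized, curve-fit.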
KCNH2 3.1 block: inhibitors of human KCNH2 3.1 potassium channel isoform. U2OS KCNH2 3.1, thallium flux FluxOr; stronger effect = lower value. activity change, % (tested at about 1.8 µM). 340,000 tested, 0.95% active. AID 720553;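 active = maximum activity change below -70%; inconclusive = maximum activity change from -70% to -50%; inactive = maximum activity change above -50%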;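 note: thallium influx rate constant from kinetic fluorescence after stimulation buffer; % is set by controls: 0 for no effect and ±100 for the full control effect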
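Thallium flux read-out: FluxOr dye with Red40 quencher in HBSS/HEPES, 45 min at RT. Rate constants from kinetic reads were normalized to positive and negative DMSO controls. Cells: U2OS virally expressing the 3.1 isoform.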
KB-3-1 tox: KB-3-1 parental cell cytotoxicity; KB-3-1 viability, CellTiter-Glo ATP luminescence, 72 h; Potency, µM (doses to about 46.1 µM), most hits filed as cytotoxic; 400,000 tested, 1.4% active; AID 1347075; note: potency is the fitted concentration of half-maximal effect; % is set by controls: 0 for no effect and ±100 for the full control effect; nearly all actives have a fitted effect of over 60% in size
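Screening of KB-3-1 cells (DMEM, 10% FBS, phenol-red free) ran from lowest to highest compound concentration; after 72 h at 37 °C viability was read luminescently and curves fitted.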
SW480 rereplic: induces DNA re-replication in SW480 colon adenocarcinoma cells; SW480 DNA re-replication, Hoechst DNA content imaging, 48 h; Potency, µM (doses to about 46.1 µM), without a hit: at the highest dose re-replication activation, most hits filed as activators; 340,000 tested, 1.8% active; note: potency is the fitted concentration of half-maximal effect; % of control where 0% means no effect; nearly all actives have a fitted effect of over 55% in size
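Compounds, transferred as 23 nL by pin tool, were incubated with cells for 48 hr; DNA content per nucleus was then quantified by Hoechst staining and fluorescence plate imaging.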
MCF10A rerep: induces DNA re-replication in MCF 10a normal breast cells | MCF 10A DNA re-replication, Hoechst nuclear intensity, 48 h | Potency, µM (titrated, usually from 46.1 µM), inactives show at the highest dose activity, positive = re-replication, actives largely listed as activators | 350,000 tested, 2.9% active; note: potency is the fitted concentration of half-maximal effect; % of control where 0% means no effect; nearly all actives have a fitted effect of over 50% in size
KCNH2 WT inh: KCNH2 (human, wildtype) channel inhibition; 340,000 tested, 0.37% active; Q12809; activity change, % at 1.84 µM; AID 720551; U2OS, BacMam KCNH2, thallium flux FluxOr; stronger effect = lower value;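 active = maximum activity change below -70%; inconclusive = maximum activity change between -70% and -50%; inactive = maximum activity change above -50%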; note: % is set by controls: 0 for no effect and ±100 for the full control effect
Target sequence (Q12809 whole entry, looked up): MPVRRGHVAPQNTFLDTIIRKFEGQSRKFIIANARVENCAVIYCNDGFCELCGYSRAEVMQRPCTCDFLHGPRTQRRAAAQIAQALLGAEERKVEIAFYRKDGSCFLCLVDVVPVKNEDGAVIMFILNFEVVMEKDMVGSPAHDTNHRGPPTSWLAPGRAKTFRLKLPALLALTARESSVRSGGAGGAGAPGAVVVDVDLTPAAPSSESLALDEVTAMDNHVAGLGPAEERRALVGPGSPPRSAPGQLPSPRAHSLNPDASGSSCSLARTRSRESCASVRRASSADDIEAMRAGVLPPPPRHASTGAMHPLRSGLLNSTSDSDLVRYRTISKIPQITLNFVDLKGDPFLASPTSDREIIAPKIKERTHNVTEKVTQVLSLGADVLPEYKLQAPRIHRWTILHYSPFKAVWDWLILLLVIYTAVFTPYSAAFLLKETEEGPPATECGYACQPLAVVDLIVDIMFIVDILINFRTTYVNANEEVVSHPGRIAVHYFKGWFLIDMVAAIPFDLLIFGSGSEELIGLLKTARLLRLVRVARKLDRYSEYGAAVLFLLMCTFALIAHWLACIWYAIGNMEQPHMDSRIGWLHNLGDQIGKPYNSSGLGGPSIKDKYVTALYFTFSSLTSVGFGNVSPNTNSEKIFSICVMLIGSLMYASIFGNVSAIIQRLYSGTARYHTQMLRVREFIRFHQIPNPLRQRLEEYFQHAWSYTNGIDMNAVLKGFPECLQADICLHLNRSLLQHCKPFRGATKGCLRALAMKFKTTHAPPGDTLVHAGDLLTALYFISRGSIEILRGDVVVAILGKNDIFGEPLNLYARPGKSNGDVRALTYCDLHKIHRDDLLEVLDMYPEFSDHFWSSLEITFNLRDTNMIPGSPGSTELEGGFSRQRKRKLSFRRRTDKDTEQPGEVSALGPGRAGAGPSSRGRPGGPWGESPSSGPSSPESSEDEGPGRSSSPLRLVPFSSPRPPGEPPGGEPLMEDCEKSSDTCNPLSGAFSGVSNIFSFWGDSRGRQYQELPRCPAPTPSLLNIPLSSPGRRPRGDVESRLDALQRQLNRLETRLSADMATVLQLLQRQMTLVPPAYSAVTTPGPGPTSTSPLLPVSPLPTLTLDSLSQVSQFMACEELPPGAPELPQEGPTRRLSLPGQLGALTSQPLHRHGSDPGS
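U2OS cells were transduced with wild-type KCNH2 virus (2.03 x 10^8 / mL) for 4 h at room temperature, then cultured overnight at 37 C. Thallium flux was read with FluxOr dye. Rate constants were normalized to DMSO controls.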
* marks the source's active call; other numbers are inactive results; [ ] = another dose, or the depositor's remark. Unless noted, calls come from the whole dose curve; as a rule, active = well fitted curve in the direction sought with a large enough effect; inconclusive = small, poorly fitted or top-dose-only effect, or another doubt; inactive = no such curve, though single readings can be large; an effect the other way counts as inactive or inconclusive.

What do the screens show for `Cc1ccc(-c2nn3c(C)nnc3s2)cc1NC(=O)c1ccc(-c2cccc(Cl)c2)o1`?
KB-V1 cytotox: inconclusive; KCNH2 3.1 block: 9.3; KB-3-1 tox: inconclusive; SW480 rereplic: inconclusive; MCF10A rerep: inconclusive; KCNH2 WT inh: -1.4

How did CCCCC(=O)Nc1nnc(S(=O)(=O)N2CCCCCC2)s1 do in these assays?
KB-V1 cytotox: inactive; KCNH2 3.1 block: -4.9; KB-3-1 tox: inactive; SW480 rereplic: 30.7%; MCF10A rerep: 2.5%; KCNH2 WT inh: -5.3

What do the screens show for `CCCCn1nnnc1C1(C)CCC(=O)N1Cc1cccnc1` (centres undefined)?
KB-V1 cytotox: inactive; KB-3-1 tox: inactive

Results for CN(C(=O)Cn1cc(S(=O)(=O)Cc2ccccc2Cl)c2ccccc21)c1ccccc1 ?
KB-V1 cytotox: inactive; KB-3-1 tox: inactive

Results for N/C(Cc1ccc([N+](=O)[O-])cc1)=N\OC(=O)c1cccc(Br)c1 ?
KB-V1 cytotox: inactive; KCNH2 3.1 block: 0.1; KB-3-1 tox: inactive; SW480 rereplic: 11.6µM*; MCF10A rerep: inconclusive

What do the screens show for `Cc1nc(NC(C)c2ccccc2)c2c3c(sc2n1)CCC3` (centres undefined)?
KB-V1 cytotox: inactive; KCNH2 3.1 block: -8.4; KB-3-1 tox: inconclusive; SW480 rereplic: inconclusive; MCF10A rerep: 10.3µM*; KCNH2 WT inh: -5.3

What do the screens show for `CCOC(=O)[C@H]1[C@H]2COc3ccc(C)cc3[C@@H]2N2C(=O)c3cc(C)ccc3NC(=O)[C@@]12C`?
KB-V1 cytotox: inactive; KCNH2 3.1 block: 2.3; KB-3-1 tox: inactive; SW480 rereplic: -8.0%; MCF10A rerep: 2.5%; KCNH2 WT inh: -2.7

What do the screens show for `Cc1ccc(OCc2cc(C(=O)N3CC4C[C@@H]5CC3C[C@H](C4)C5)no2)cc1C`?
KCNH2 3.1 block: -8.0; SW480 rereplic: inconclusive; MCF10A rerep: inconclusive; KCNH2 WT inh: -4.3

How did COc1ccccc1Oc1c(NS(=O)(=O)c2ccc(C(C)(C)C)cc2)nc(-c2ncccn2)nc1OCCO do in these assays?
SW480 rereplic: -1.7%; MCF10A rerep: 14.8%

How did COc1ccccc1N1CCN(C(=O)c2ccc3[nH]c4c(c3c2)CC(C)CC4)CC1 (centres undefined) do in these assays?
KB-V1 cytotox: 20.6µM*; KCNH2 3.1 block: 1.5; KB-3-1 tox: inactive; SW480 rereplic: 10.6%; MCF10A rerep: inconclusive; KCNH2 WT inh: -1.0

What do the screens show for `Cc1occc1C(=O)N1CCN(c2ccc(Cl)c(Cl)c2)CC1`?
KB-V1 cytotox: 23.1µM*; KCNH2 3.1 block: 7.0; KB-3-1 tox: inactive; SW480 rereplic: 7.5%; MCF10A rerep: -5.3%; KCNH2 WT inh: 5.5

How did Cc1ccc(CN(Cc2cc3cc(C)ccc3[nH]c2=O)Cc2nnnn2Cc2ccccc2)cc1 do in these assays?
KB-V1 cytotox: inactive; KB-3-1 tox: inconclusive

What do the screens show for `COc1cccc(N2CCN(C(=O)c3ccc(CS(=O)c4ccc(Cl)cc4)o3)CC2)c1` (centres undefined)?
KB-V1 cytotox: inconclusive; KCNH2 3.1 block: 6.2; KB-3-1 tox: 8.2µM*; SW480 rereplic: inconclusive; MCF10A rerep: inconclusive; KCNH2 WT inh: 0.8

How did O=c1[nH]c(N/N=C\c2ccc3c(c2)OCO3)nc2ccccc12 do in these assays?
KB-V1 cytotox: inactive; KB-3-1 tox: inconclusive; SW480 rereplic: 4.4%; MCF10A rerep: 19.5%; KCNH2 WT inh: 3.0

How did COC(=O)C1CC23C=CCN4CCC5(c6ccccc6NC15C2C)C43 (centres undefined) do in these assays?
KB-V1 cytotox: inconclusive; KCNH2 3.1 block: -1.3; KB-3-1 tox: 1.03µM*; SW480 rereplic: 0.92µM*; MCF10A rerep: inconclusive; KCNH2 WT inh: -0.4

How did CCN(CC)c1ccc(/C=C/C(=O)c2ccc(Br)cc2)cc1 do in these assays?
KB-V1 cytotox: inactive; KCNH2 3.1 block: inconclusive; KB-3-1 tox: inactive; SW480 rereplic: inconclusive; MCF10A rerep: inconclusive; KCNH2 WT inh: -166.7*

What do the screens show for `Cc1ccccc1OCC(=O)N/N=C/c1cc2ccccc2nc1Cl`?
KB-V1 cytotox: inconclusive; KCNH2 3.1 block: 6.0; KB-3-1 tox: inconclusive; SW480 rereplic: -11.2%; MCF10A rerep: inconclusive; KCNH2 WT inh: 8.2
